The panel holds about 83,000 compounds, 20% with a hit somewhere; the sample as a whole holds those more often.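 Growth was measured after 48 h exposure to one concentration of compound in 96-well plates. Values under 10 count as active.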 Unmarked numbers belong to inactive results. Active and inactive are the calls of the source.

This test deals with HL-60(TB) leukemia. In words: NCI-60 one-dose screen, 48 h (100 = growth as untreated, 0 = no growth, -100 = all killed). Conditions: 10 µM unless noted.
Regarding `Cn1c2ccccc2c2c3c(c4c5cc(Br)ccc5n(C)c4c21)C(=O)N(O)C3=O`, the growth is -33.2% (active). On to `CCCC[C@@H](C=O)NC(=O)[C@H](CC(C)C)NC(=O)[C@H](CC(C)C)NC(=O)OCc1ccccc1`, for which the growth is -30.1% (active). In the case of `C=C(C)[C@@H]1CC[C@]2(C(=O)OCCOCCOCC[P+](c3ccccc3)(c3ccccc3)c3ccccc3)CC[C@]3(C)[C@H](CC[C@@H]4[C@@]5(C)CC[C@H](OC(=O)C(Cl)Cl)C(C)(C)[C@@H]5CC[C@]43C)[C@@H]12`, the growth is -47.8% (active). For `CC/C(=C(/c1ccc(Cl)cc1)c1ccc(OCCN2CCCCC2)cc1)c1ccc(Cl)cc1` the value was 68.5%; for `CC(C)[C@@H]1CC[C@]2(C(=O)NCCCCN=C(N)N)CC[C@]3(C)[C@H](CC[C@@H]4[C@@]5(C)CCC(=O)C(C)(C)[C@@H]5CC[C@]43C)[C@@H]12`, 13.5%. For `COc1ccc(N2C(=O)C3c4[nH]c5ccc(OCc6ccccc6)cc5c4C4CCC(C(C)C)CC4C3C2=O)cc1` (stereo not given) the value was 68.9%; for `O=C1NC(=O)/C(=C/C=C/c2ccccc2)S1`, -29.3% (active). The figure for `CCn1c2ccccc2c2cc(C(O)c3cccc4ncccc34)ccc21` (stereo not given) is 10.5%; for `CCn1cc(C2=C(c3cn(C)c4ncccc34)C(=O)NC2=O)c2cccnc21` it is 89.8%. Regarding `O=S(=O)(NCCNc1nccc(-c2c(-c3cccc(F)c3)nc3sccn23)n1)c1ccc(Br)cc1`, the growth was 90.5%. For `CCOC(=O)N1CCN(c2nc(Nc3cc(C)[nH]n3)c3ccccc3n2)CC1` the value was 26.3%; for `O=C1Nc2ccc(C(=O)O)cc2/C1=N/c1nnc(Sc2ccccc2)s1`, 96.4%. For `COc1cc2oc(-c3cccc(C(=O)Nc4ccc5c(c4)OCO5)c3)cc(=O)c2c(O)c1OC` the value was 94.3%; for `CN(C)CCC1(c2ccccc2)CCN(C)C1=O` (stereo not given), 109%; for `CCC(Br)(CC)C(=O)c1ccc(OCC(=O)O)c(Cl)c1Cl`, 111%. The figure for `COC(=O)c1ccc(C)cc1` is 106%. Take `Clc1ccccc1Nc1ccc2nnc(-c3ccncc3)n2n1`: the growth was 75.8%. For the compound `c1ccc(-c2n(Cc3ccc4ccccc4n3)cc[n+]2Cc2ccc3ccccc3c2)cc1`, the growth was -54.3% (active). The figure for `COc1ccc(-c2nc(N)n(C(=S)Nc3ccccc3)n2)cc1` is 96.4%; for `COc1cc2nccc(Oc3ccc(NC(=O)C4(C(=O)Nc5ccc(F)cc5)CC4)cc3)c2cc1OC(=O)c1ccc(N)cc1` it is -43.9% (active). For `CN(C)c1ccc(/C=C/C(=O)c2ccccc2)cc1` the value was 66.7%. For `C(=C\c1ccncc1)/c1ccncc1` the value was 105%; for `Cn1c2ccccc2c2c3c(c4c5cccnc5[nH]c4c21)C(=O)N(O)C3=O`, 17.2%; for `C=C(c1ccc(C(=O)O)c(F)c1)c1cc2c(cc1C)C(C)(C)CCC2(C)C`, 97.2%. On to `O=C(/C=C/c1ccco1)c1ccccc1O`, for which the growth is 92.5%. `COc1cccc(/C=C/C(=O)c2cccc(Nc3nc(Nc4ccccc4)nc(Nc4ccccc4)n3)c2)c1`: the growth was 94.2%. For `c1cc2cccc3c4cccc5cccc(c(c1)c23)c54` the value was 109%; for `O=C1C=CC(=O)N1c1ccccc1`, 44.5%. Consider `CC(CNC(Cc1ccccc1)c1ccccc1)NC(Cc1ccccc1)c1ccccc1` (stereo not given), for which the growth was 26.2%. For `N=C(N)c1ccc(-c2ccc(-c3ccc(Cl)cn3)s2)cc1` the value was -45.8% (active). For `Cn1nc(C(F)(F)F)cc1-c1c[nH]c(OCc2ccc(Cl)cc2)c(-c2ccc(Cl)c(C(F)(F)F)c2)c1=O` the value was -28% (active). With `C/C(=N/N=C(N)N)c1ccc(Cl)cc1`, the growth is 171%. For `CC(=O)C1CC(C)CCC1C(C)C` (stereo not given) the value was 58.7%; for `COc1ccc(C(=O)c2ccc(C)cc2)c(OC)c1OC`, 93.4%; for `C[C@@H]1O[C@@H](O[C@@H]2C[C@H](c3ccc4c(c3O)C(=O)C3=C(C4=O)[C@@]4(O)C(=O)C[C@](C)(O)C[C@@]4(O)C=C3)O[C@H](C)[C@H]2O)CC[C@@H]1O[C@H]1C[C@@H](O)[C@H](O)[C@@H](C)O1`, 99.4%. Regarding `CC(=O)c1cc2c(N)c(C(=O)Nc3cccc4ccncc34)sc2nc1C`, the growth was 86.2%. Turning to `O=S(=O)(NCCCNc1nccc(-c2c(-c3ccc(F)cc3)nc3sccn23)n1)c1ccc2ccccc2c1`, the growth was 34.8%. In the case of `CCN(CC)c1ccc(N2C(=O)/C(=C/c3cccs3)SC2=S)cc1`, the growth was 92.6%. The figure for `COc1cnc2c(c1)C(=O)c1c-2n(CCCNC2=NCCS2)c(=O)c2cc(F)ccc12` is -45.5% (active); for `CN(C)C1CCN(C(=O)c2ccc(NC(=O)Nc3ccc(-c4nc(N5CCOCC5)c5cccn5n4)cc3)cc2)CC1` it is 4.58% (active).

(Values after PubChem BioAssay (NCI).)
